Laboratory results taken from PubChem BioAssay AID1159580 (chemical genetic matrix, 2015).
About 2,000 (36%) of roughly 5,500 compounds were called active. Not shown: some 18% with an inconclusive outcome. Rule as the data show it: active = normalized growth mostly below about 0.91 (no sharp cut-off); inconclusive = no clear call, values can overlap the other calls; inactive = mostly above about 0.92. This is one part of the list.

Test: chemical genetic growth profiling, strain panel (AID 1159580);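 also: tested at 20 µM; growth read once vehicle control cultures reached saturation at 30 °C; 1 = growth at the plate median or of vehicle wells; lower values mean less growth of the strain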
Conditions: growth OD

Measured: normalized growth

CCNc1nc(Cl)nc(NC(C)C)n1
inactive: S. cerevisiae deletion strains, locus YJR075W, strain HOC1, active compounds read low 1.02 | S. cerevisiae deletion strains, locus YKL009W, strain mrt4, active compounds read low 1.03 | S. cerevisiae deletion strains, locus YKL068W, active compounds read low 1.02 | S. cerevisiae deletion strains, locus YKL085W, strain MDH1 (second series), active compounds read low 1.02 | S. cerevisiae deletion strains, locus YKL085W, strain MDH1, active compounds read low 1.02 | S. cerevisiae deletion strains, locus YKL160W, strain elf1, active compounds read low 1 | S. cerevisiae deletion strains, locus YKL190W, strain CNB1, active compounds read low 1.03 | S. cerevisiae deletion strains, locus YKR001C, strain vps1, active compounds read low 1.03 | S. cerevisiae deletion strains, locus YKR026C, strain gcn3, active compounds read low 0.991 | S. cerevisiae deletion strains, locus YKR091W, strain srl3, active compounds read low 1.01 | S. cerevisiae deletion strains, locus YLL001W, strain dnm1, active compounds read low 0.998 | S. cerevisiae deletion strains, locus YLL026W, active compounds read low 1 | S. cerevisiae deletion strains, locus YLL041C, strain sdh2, active compounds read low 1 | S. cerevisiae deletion strains, locus YLR027C, strain aat2, active compounds read low 0.996 | S. cerevisiae deletion strains, locus YLR039C, strain RIC1, active compounds read low 1.02 | S. cerevisiae deletion strains, locus YLR058C, strain SHM2, active compounds read low 1.02 | S. cerevisiae deletion strains, locus YLR102C, strain apc9, active compounds read low 1.02 | S. cerevisiae deletion strains, locus YLR113W, strain HOG1, active compounds read low 0.993 | S. cerevisiae deletion strains, locus YLR221C, strain rsa3, active compounds read low 1.01 | S. cerevisiae deletion strains, locus YLR258W, strain gsy2, active compounds read low 1.01 | S. cerevisiae deletion strains, locus YLR262C, strain YPT6 (second series), active compounds read low 1.01 | S. cerevisiae deletion strains, locus YLR262C, strain YPT6, active compounds read low 1.04 | S. cerevisiae deletion strains, locus YLR268W, strain sec22, active compounds read low 1.01 | S. cerevisiae deletion strains, locus YLR320W, strain mms22, active compounds read low 1.01 | S. cerevisiae deletion strains, locus YLR330W, strain CHS5, active compounds read low 1.02 | S. cerevisiae deletion strains, locus YLR342W, strain FKS1 (second series), active compounds read low 1.01 | S. cerevisiae deletion strains, locus YLR342W, strain FKS1, active compounds read low 1 | S. cerevisiae deletion strains, locus YLR357W, strain rsc2, active compounds read low 0.991 | S. cerevisiae deletion strains, locus YLR370C, strain arc18, active compounds read low 0.984 | S. cerevisiae deletion strains, locus YLR371W, strain rom2, active compounds read low 1.02 | S. cerevisiae deletion strains, locus YLR384C, strain iki3, active compounds read low 1.01 | S. cerevisiae deletion strains, locus YLR418C, strain cdc73, active compounds read low 1.04 | S. cerevisiae deletion strains, locus YML016C, strain PPZ1, active compounds read low 1.01 | S. cerevisiae deletion strains, locus YML032C, strain rad52, active compounds read low 1.03 | S. cerevisiae deletion strains, locus YML120C, strain ndi1, active compounds read low 1.02 | S. cerevisiae deletion strains, locus YML124C, strain tub3, active compounds read low 1.02 | S. cerevisiae deletion strains, locus YMR058W, strain fet3, active compounds read low 1.01 | S. cerevisiae deletion strains, locus YMR078C, strain ctf18, active compounds read low 1.01 | S. cerevisiae deletion strains, locus YMR125W, strain sto1, active compounds read low 0.977 | S. cerevisiae deletion strains, locus YMR129W, active compounds read low 1 | S. cerevisiae deletion strains, locus YMR205C, strain PFK2, active compounds read low 1.01 | S. cerevisiae deletion strains, locus YMR223W, strain ubp8, active compounds read low 1.02 | S. cerevisiae deletion strains, locus YMR231W, strain pep5, active compounds read low 0.996 | S. cerevisiae deletion strains, locus YMR263W, strain SAP30, active compounds read low 1.03 | S. cerevisiae deletion strains, locus YMR307W, strain GAS1, active compounds read low 1.09 | S. cerevisiae deletion strains, locus YNL067W, strain RPL9B, active compounds read low 1.02 | S. cerevisiae deletion strains, locus YNL071W, strain lat1, active compounds read low 1.01 | S. cerevisiae deletion strains, locus YNL128W, strain TEP1, active compounds read low 1.02 | S. cerevisiae deletion strains, locus YNL153C, strain GIM3, active compounds read low 1.01 | S. cerevisiae deletion strains, locus YNL183C, strain NPR1, active compounds read low 0.97 | S. cerevisiae deletion strains, locus YNL209W, strain ssb2, active compounds read low 1.01 | S. cerevisiae deletion strains, locus YNL233W, strain BNI4, active compounds read low 0.98 | S. cerevisiae deletion strains, locus YNL248C, strain rpa49, active compounds read low 0.994 | S. cerevisiae deletion strains, locus YNL250W, strain rad50, active compounds read low 1.01 | S. cerevisiae deletion strains, locus YNL271C, strain bni1, active compounds read low 1.02 | S. cerevisiae deletion strains, locus YNL298W, strain CLA4, active compounds read low 1.02 | S. cerevisiae deletion strains, locus YNL307C, strain MCK1, active compounds read low 1.02 | S. cerevisiae deletion strains, locus YNL322C, strain KRE1 (second series), active compounds read low 1 | S. cerevisiae deletion strains, locus YNL322C, strain KRE1, active compounds read low 1.02 | S. cerevisiae deletion strains, locus YNR049C, strain mso1, active compounds read low 1 | S. cerevisiae deletion strains, locus YNR052C, strain pop2, active compounds read low 1.04 | S. cerevisiae deletion strains, locus YOL006C, strain TOP1, active compounds read low 1.04 | S. cerevisiae deletion strains, locus YOL012C, strain htz1 1.05 | S. cerevisiae deletion strains, locus YOL147C, strain pex11, active compounds read low 1.01 | S. cerevisiae deletion strains, locus YOR001W, strain rrp6, active compounds read low 0.998 | S. cerevisiae deletion strains, locus YOR061W, strain CKA2, active compounds read low 1.02 | S. cerevisiae deletion strains, locus YOR069W, strain VPS5, active compounds read low 1.01 | S. cerevisiae deletion strains, locus YOR070C, strain gyp1, active compounds read low 1.01 | S. cerevisiae deletion strains, locus YOR080W, strain dia2, active compounds read low 0.995 | S. cerevisiae deletion strains, locus YOR083W, strain WHI5, active compounds read low 1 | S. cerevisiae deletion strains, locus YOR106W, strain vam3, active compounds read low 1.04 | S. cerevisiae deletion strains, locus YOR136W, strain idh2, active compounds read low 1.02 | S. cerevisiae deletion strains, locus YOR144C, strain elg1, active compounds read low 1.02 | S. cerevisiae deletion strains, locus YOR184W, strain ser1, active compounds read low 1.03 | S. cerevisiae deletion strains, locus YOR231W, strain MKK1, active compounds read low 0.997 | S. cerevisiae deletion strains, locus YOR265W, strain rbl2, active compounds read low 1 | S. cerevisiae deletion strains, locus YOR270C, strain vph1, active compounds read low 0.975 | S. cerevisiae deletion strains, locus YOR290C, strain snf2, active compounds read low 1.01 | S. cerevisiae deletion strains, locus YOR316C, strain cot1, active compounds read low 1.03 | S. cerevisiae deletion strains, locus YPL051W, strain arl3, active compounds read low 0.98 | S. cerevisiae deletion strains, locus YPL055C, strain LGE1, active compounds read low 1.03 | S. cerevisiae deletion strains, locus YPL078C, strain atp4, active compounds read low 0.977 | S. cerevisiae deletion strains, locus YPL106C, strain sse1, active compounds read low 1.03 | S. cerevisiae deletion strains, locus YPL240C, strain hsp82, active compounds read low 1.01 | S. cerevisiae deletion strains, locus YPL241C, strain CIN2, active compounds read low 1.03 | S. cerevisiae deletion strains, locus YPL256C, strain CLN2, active compounds read low 0.996 | S. cerevisiae deletion strains, locus YPR119W, strain clb2, active compounds read low 1.01 | S. cerevisiae deletion strains, locus YPR141C, strain kar3, active compounds read low 1.03 | S. cerevisiae deletion strains, locus YPR163C, strain tif3, active compounds read low 1.03 | S. cerevisiae deletion strains, locus YPR167C, strain met16, active compounds read low 1.02 | S. cerevisiae deletion strains, strain wtn01, active compounds read low 1.02 | S. cerevisiae strains, strain wild type, active compounds read low 1.02
